This excerpt belongs to a sample that is enriched for hits.
FECH block: inhibitors of human ferrochelatase; P22830; purified FECH, Ni-mesoporphyrin absorbance 550 nm; calls only at 10 µM (by protocol); 20,000 compounds, 3.3% hits; AID 1671448;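 active = enzyme reaction rate more than 3 SD below the solvent-only control wells on the same plate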;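 also: lower slope than DMSO wells means FECH inhibition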
Target sequence (P22830 whole entry, looked up): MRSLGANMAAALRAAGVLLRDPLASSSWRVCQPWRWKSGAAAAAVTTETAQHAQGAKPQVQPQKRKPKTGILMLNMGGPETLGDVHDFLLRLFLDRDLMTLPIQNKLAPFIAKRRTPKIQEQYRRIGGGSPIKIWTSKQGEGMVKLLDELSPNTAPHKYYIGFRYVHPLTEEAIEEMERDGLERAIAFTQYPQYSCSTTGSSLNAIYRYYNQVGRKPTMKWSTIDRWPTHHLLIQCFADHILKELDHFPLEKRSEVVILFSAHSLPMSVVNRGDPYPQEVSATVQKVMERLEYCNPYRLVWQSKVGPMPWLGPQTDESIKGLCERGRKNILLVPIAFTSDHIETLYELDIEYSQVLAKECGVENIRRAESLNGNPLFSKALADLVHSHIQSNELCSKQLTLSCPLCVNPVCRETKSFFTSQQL
Calls only; i = inactive; + = active, no number.

SMILES | FECH block
CC(CCc1ccccc1)NC(=O)CN1CCCN(Cc2ccccc2)S1(=O)=O (stereo not drawn) | i
COc1ccc(CNC(=O)C2CCCN2S(=O)(=O)c2ccc3c(c2)CCCC(=O)N3)cc1 (stereo not drawn) | i
COc1ccc(C(=O)N(Cc2nc3nc(C)cc(C)n3n2)c2cccc(Cl)c2)cc1OC | i
Cc1ccc(C)c(CN2CC(=O)N(Cc3ccc(Cl)cc3)c3ccccc3S2(=O)=O)c1 | +
Cn1nc(C(=O)NCc2ccccc2)c2c1CCN(C(=O)c1ccccc1Cl)C2 | i
CCCN(c1nc2nc(C)cc(C)n2n1)S(=O)(=O)c1ccc(C)cc1 | +
CN1CCNC(=O)C12CCN(C(=O)c1ccc(CN3CCCC3)o1)CC2 | i
Cc1ccc(NC(=O)C2CCN(S(=O)(=O)c3cc4c(cc3C)NC(=O)CO4)CC2)nc1 | +
CCOC(=O)c1c(NC(=O)c2ccc(N3C(=O)CCC3=O)cc2)sc2c1CCN(C(C)C)C2 | +
Cc1cccc(CN2CCN(CC(=O)Nc3ccc(C)cc3C)S2(=O)=O)c1 | i
Cc1ccc(-c2ncc3c(=O)n(Cc4ccccc4C)c(=O)n(C)c3n2)cc1 | i
Cc1ccc(CN2CCCN(CC(=O)Nc3cc(C)ccc3C)S2(=O)=O)cc1 | i
CN(Cc1ccccc1)C(=O)c1nc(N2CCOCC2)c2oc3ccccc3c2n1 | i
Cc1cccc(C(=O)N2CCC(N3CCCC(C(=O)N4CCCC4)C3)CC2)n1 (stereo not drawn) | i
COc1ccc(Nc2cc(C)nc(Nc3ccc(NC(=O)c4ccccc4OC)cc3)n2)cc1 | +
Cc1cc(Cl)ccc1S(=O)(=O)N1CCN(Cc2nc3cccnc3n2-c2ccc(F)cc2)CC1 | i
CCc1cccc(NC(=O)CN2CCN(Cc3ccccc3C)S2(=O)=O)c1 | i
Cc1c(F)cccc1NC(=O)CNCCc1ccccn1 | i
COc1ccc(Nc2nc(N3CCOCC3)nc3c2cnn3-c2ccccc2)cc1 | i
CC(NCc1cn(CCC(N)=O)c2ccccc12)c1nc2ccccc2[nH]1 (stereo not drawn) | i
Clc1cccc(Nc2nc(N3CCCCC3)nc3c2cnn3-c2ccccc2)c1 | i
CC(=O)CN(c1nc2nc(C)cc(C)n2n1)S(=O)(=O)c1ccc(C)cc1 | i
COc1cccc(C2CNC(=O)c3nc(-c4ccc(O)c(OC)c4)[nH]c3C2)c1 (stereo not drawn) | i
Cn1ccnc1CN(CCn1c(=O)oc2ccccc21)C1CC1 | i
Cc1ccc(C(C(=O)NCc2ccc(-c3noc(C)n3)cc2)N(C)C)cc1 (stereo not drawn) | i
SMILES | FECH block
Cc1ccc(NC(=O)CN2CCCN(Cc3cccc(Cl)c3)S2(=O)=O)c(Cl)c1 | +
O=C(CN1CCN(Cc2ccc(F)cc2Cl)S1(=O)=O)NCc1ccccc1Cl | +
NC(=O)c1cccc(CC2CCN(C(=O)c3cc(=O)c4ccccc4o3)C2)c1 (stereo not drawn) | i
O=C(C1CCCN(c2ncnc3c2nc2n3CCCCC2)C1)N1CCC(N2CCCCC2)CC1 (stereo not drawn) | i
Cc1cc(Nc2ccc(OC(=O)c3ccc(C)c(C)c3)cc2)n2nc(-c3cccnc3)nc2n1 | i
CC1=C(C(=O)N2CCc3sccc3C2)C(C)NC(=O)N1 (stereo not drawn) | i
CCOC(=O)c1ccc(NC(=O)CN2CCCN(Cc3ccc(C)cc3)S2(=O)=O)cc1 | i
COc1cccc(NC(=O)c2nc(N3CCOCC3)c3oc4ccccc4c3n2)c1 | i
Cc1ccc(CN2CCN(CC(=O)Nc3cccc(Cl)c3C)S2(=O)=O)cc1 | i
COc1ccc(-c2cc(N3CCN(S(=O)(=O)c4cc(C)c(C)cc4C)CC3)ncn2)cc1 | i
CCc1ccc2c(c1)-c1ccccc1S(=O)(=O)N2CC(=O)Nc1cc(C)ccc1C | +
CCOc1ccccc1NCc1cc(=O)n2[nH]c(NCc3ccccc3Cl)nc2n1 | +
COc1ccc(-c2cc(=O)[nH]c(SCc3nc(-c4cccc(Cl)c4)oc3C)n2)cc1 | i
CN1CCN(C(=O)c2ccc3[nH]c4c(c3c2)CSCC4)CC1C(=O)O (stereo not drawn) | i
CC(C)CC1(CO)CCCN(C(=O)CCC(=O)NC2CCCC2)C1 (stereo not drawn) | i
O=C(NCc1ccccc1)C1CCN(c2ncnc3c2nc2n3CCCCC2)CC1 | i
CCc1nc(OCC(=O)NCc2cccc(Br)c2)c2c(-c3ccc(F)cc3)noc2n1 | i
CC1(C)CC(NC(=O)c2nc[nH]c2C(=O)NCc2ccccn2)CC(C)(C)N1 | i
CCCNC(=O)NCc1cc(C)cc2c(C)c(CC)[nH]c12 | i
COc1ccc(CCNC(=O)CN2c3ccc(C(C)C)cc3-c3ccccc3S2(=O)=O)cc1 | i
CCS(=O)(=O)N1CCN(c2cc(-c3ccc(OC)c(OC)c3)ncn2)CC1 | i
Cc1ccc(CN2CCN(CC(=O)Nc3cc(C)cc(C)c3)S2(=O)=O)cc1 | i
COc1cc2c(cc1-c1nccn1-c1ccc3nc(CO)[nH]c3c1)CCC2 | i
CN1Cc2ccccc2CC1C(=O)NCc1ccc2c(c1)n(C)c(=O)n2C (stereo not drawn) | i
COCCNC(=O)C1(C)Cn2c(cc3ccsc32)C(=O)N1Cc1ccccc1OC (stereo not drawn) | i
SMILES | FECH block
c1ccc(-c2nc3ncccn3c2CN2CCC3(CCNCC3)C2)cc1 | i
Cc1cccc(CN2CCCN(CC(=O)Nc3ccc(C)cc3C)S2(=O)=O)c1 | +
Cc1ccc(NCc2cc(=O)n3[nH]c(NCc4ccc(F)cc4)nc3n2)cc1C | i
COc1ccc(C(=O)N2CCc3c(c(C(=O)NCc4ccccc4)nn3C)C2)cc1 | i
CCN(CC)S(=O)(=O)N1CCC(C(=O)Nc2ccc3nc(CCc4ccccc4)[nH]c3c2)CC1 | +
Cc1cc(N(C)Cc2ncccc2C)nc(-c2ccccc2)n1 | i
Cc1ccccc1-c1cc(N2CCN(C(=O)NC(C)C)CC2)ncn1 | i
COc1ccc(N2CCN(CCCNC(=O)c3cccn3-c3nnc(N4CCCCC4)s3)CC2)cc1 | i
Cc1cc(C)cc(-n2c(CN3CCN(C(=O)Nc4ccccc4C(F)(F)F)CC3)nc3cccnc32)c1 | i
Cc1cc(C)cc(N2CCN(c3nc(C)nc4c3CCNC4)CC2=O)c1 | i
CSc1ncc(CNC(=O)c2cn(-c3ccccc3)nn2)n1C | i
Cc1ccc(-c2cc(Nc3ccc4c(c3)OCO4)nc(C)n2)cc1 | i
Cc1cc(C)n2nc(N(Cc3ccccc3C)S(=O)(=O)c3ccccc3)nc2n1 | i
CC(C)C(=O)Nc1nc2n(n1)C(c1ccc(Cl)cc1)C=C(c1ccccc1)N2 (stereo not drawn) | i
O=C(NCCc1c[nH]c2ccccc12)c1nc[nH]c1C(=O)NCc1ccccc1 | +
CN1CC(=O)N2C[C@@H](NC(=O)c3ccc(Cl)s3)C[C@H]2C1=O | i
CCn1nc(C(=O)O)c2c1CCN(C(=O)C(c1cccnc1)N1CCCC1)C2 (stereo not drawn) | i
O=C(NC1CC1)c1ccccc1OCc1nc(-c2cccs2)no1 | i
COc1ccc(CNc2nc3nc(CN4CCOCC4)cc(=O)n3[nH]2)cc1 | +
Cc1cc(C)c(NC(=O)CN2CCCN(Cc3ccccc3)S2(=O)=O)c(C)c1 | i
CCNc1ncc(C(=O)N2CCCCC2c2cccnc2)cn1 (stereo not drawn) | i
COc1ccccc1N1CCN(C(=O)CCc2nc(-c3cc4ccc(C)cc4[nH]c3=O)no2)CC1 | +
CCc1c(C)nc2ncnn2c1Sc1ccc(NC(=O)Nc2ccccc2Br)cc1 | i
Cc1ccc(CNC(=O)CN2C(=O)C3CCCCN3C(=O)c3ccccc32)cc1 (stereo not drawn) | i
COc1ccc(CNC(=O)C2CCCN2c2nnc(N3CCCC3=O)s2)cc1OC (stereo not drawn) | +
COc1ccccc1CCNC(=O)c1ccc(CN2C(=O)CCn3nccc32)cc1 | i
NS(=O)(=O)c1ccc(NC(=O)c2c(-c3ccccc3)c(-c3ccccc3)n[nH]c2=O)cc1 | i
CCOc1ccccc1CN(Cc1nn(C)cc1Cl)C1CC1 | i
